Data reported in the supplement of paper PMC9135407.
Several values for one entry are separate records, joined by “and”; a condition that tells them apart may be missing. Equal values may be shown once. Where a name gives a salt, the structure may show the parent alone. Among all 5,800 compounds or so, about 620 (11%) showed activity. The list comes from a sample in which actives are over-represented; it also holds similar structures and randomly drawn compounds. Unmarked numbers belong to inactive results.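 The calls were made as follows: active = score above a cut-off or among the top three wells of a plate; in these data no inactive exceeds 0.85.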

Test system: primary human hepatic stellate cells (donor 1)
Experiment: scaled lipid accumulation score (0 = DMSO-like, 1 = nortriptyline-like); higher = stronger HSC inactivation (lipid re-accumulation), active = hit call of the paper
Conditions: 48 h
[1] = library stock concentration: 80 uM
[2] = library stock concentration: 400 uM
[3] = library stock concentration: 2 mM
[4] = library stock concentration: 10 mM
[5] = library stock concentration: 3.33 mM
[6] = library stock concentration: 1 mM

C[C@H]1Oc2cc(cnc2N)-c2c(nn(C)c2C#N)CN(C)C(=O)c2ccc(F)cc21
scaled lipid accumulation score [1]: ≤ 0 | scaled lipid accumulation score [2]: ≤ 0 | scaled lipid accumulation score [3]: 0.031 | scaled lipid accumulation score [4]: ≤ 0

C[C@H]1COc2c(C3(N)CC3)c(F)cc3c(=O)c(C(=O)O)cn1c23
scaled lipid accumulation score [4]: 0.025 and ≤ 0

C[C@H]1COc2c(C3(N)CC3)c(F)cc3c(=O)c(C(=O)O)cn1c23 [Pazufloxacin]
scaled lipid accumulation score (library stock concentration: 6.3 mM): ≤ 0

Clc1ccccc1C(c1ccccc1)(c1ccccc1)n1ccnc1 [Clotrimazole]
scaled lipid accumulation score: ≤ 0 | scaled lipid accumulation score [5]: ≤ 0 | scaled lipid accumulation score (library stock concentration: 5.8 mM): ≤ -0.001 | scaled lipid accumulation score [4]: ≤ 0

N=C(N)NC(=O)c1nc(Cl)c(N)nc1N [Amiloride HCl]
scaled lipid accumulation score [5]: ≤ 0 | scaled lipid accumulation score [4]: ≤ 0

N=C(N)NC(=N)Nc1ccccc1 [1-Phenylbiguanide hydrochloride]
scaled lipid accumulation score [4]: ≤ 0

N=C(N)NC(=O)c1nc(Cl)c(N)nc1N [Amiloride hydrochloride dihydrate]
scaled lipid accumulation score: ≤ 0

N=C(N)NC(=O)c1nc(Cl)c(N)nc1N [Amiloride hydrochloride]
scaled lipid accumulation score (library stock concentration: 7.5 mM): ≤ -0.001 | scaled lipid accumulation score [4]: ≤ 0

CC(=O)Nc1ccccc1 [Acetanilide]
scaled lipid accumulation score [5]: ≤ 0 | scaled lipid accumulation score [4]: ≤ 0 and 0.04

N=C(NC(=O)c1nc(Cl)c(N)nc1N)Nc1ccccc1 [Phenamil]
scaled lipid accumulation score (library stock concentration: 16.4 mM): 1.07 (active)

N=C(N)NC(=O)c1nc(Cl)c(N)nc1N [Amiloride]
scaled lipid accumulation score (library stock concentration: 8.7 mM): ≤ -0.006

CS(=O)(=O)O.N=C(NC(=O)c1nc(Cl)c(N)nc1N)Nc1ccccc1 [Phenamil methanesulfonate]
scaled lipid accumulation score [4]: 1.15 (active)

N=C(N)NC(=O)c1nc(Cl)c(N)nc1N
scaled lipid accumulation score (library stock concentration: 18.8 mM): ≤ -0.021

CCCCCCCCCCCCCCCC(=O)NCCc1ccc(O)c(O)c1 [N-Palmitoyl Dopamine]
scaled lipid accumulation score [6]: ≤ 0

CC[C@]1(O)C[C@@H]2CN(CCc3c([nH]c4ccccc34)[C@@](C(=O)OC)(c3cc4c(cc3OC)N(C)[C@H]3[C@@](O)(C(=O)OC)[C@H](OC(C)=O)[C@]5(CC)C=CCN6CC[C@]43[C@@H]65)C2)C1 [Vinblastine]
scaled lipid accumulation score [5]: 0.782

CC[C@]1(O)C[C@@H]2CN(CCc3c([nH]c4ccccc34)[C@@](C(=O)OC)(c3cc4c(cc3OC)N(C)[C@@H]3C45CCN4CC=C[C@](CC)([C@H]45)[C@H](OC(C)=O)[C@]3(O)C(=O)OC)C2)C1 (stereo not given in full) [Vinblastine]
scaled lipid accumulation score [4]: 0.956 (active)

CCCCC[C@@H](O)/C=C/[C@H]1[C@H](C/C=C\CCCC(=O)O)C(=O)C[C@@H]1O [ent-Prostaglandin E2]
scaled lipid accumulation score [6]: ≤ 0

CC(C)=CC[C@@H](O)C1=CC(=O)c2c(O)ccc(O)c2C1=O [Shikonin]
scaled lipid accumulation score (library stock concentration: 6.9 mM): 0.554 | scaled lipid accumulation score (library stock concentration: 17.3 mM): ≤ -0.012

CCCCC[C@H](O)/C=C/[C@H]1[C@H](O)CC(=O)[C@@H]1C/C=C\CCCC(=O)NCCO [Prostaglandin E2 Ethanolamide]
scaled lipid accumulation score [6]: ≤ 0

CC(C1=C(CCN(C)C)Cc2ccccc21)c1ccccn1 (stereo in doubt) [(S)-(+)-Dimethindene maleate]
scaled lipid accumulation score [4]: 0.162

CCCCCC(O)/C=C/C=O (stereo not given) [4-hydroxy Nonenal]
scaled lipid accumulation score [6]: ≤ 0

Cc1cc(C(=O)Nc2cc(Nc3ccc4c(/C=C/c5ccccn5)n[nH]c4c3)ccc2F)n(C)n1 [listing 1 of 2 here]
scaled lipid accumulation score [4]: 1.61 (active)

CNC(=O)c1ccccc1Sc1ccc2c(/C=C/c3ccccn3)n[nH]c2c1 [Axitinib]
scaled lipid accumulation score [1]: ≤ -0.001 | scaled lipid accumulation score [2]: ≤ -0.001 | scaled lipid accumulation score [3]: ≤ -0.001 | scaled lipid accumulation score [5]: ≤ 0 | scaled lipid accumulation score [4]: ≤ 0 and ≤ -0.001

CNC(=O)c1ccccc1Sc1ccc2c(/C=C/c3ccccn3)n[nH]c2c1
scaled lipid accumulation score [2]: 0.07 | scaled lipid accumulation score [3]: ≤ -0.005 | scaled lipid accumulation score [4]: 0.024

Cc1cc(C(=O)Nc2cc(Nc3ccc4c(/C=C/c5ccccn5)n[nH]c4c3)ccc2F)n(C)n1 [listing 2 of 2 here]
scaled lipid accumulation score [2]: 0.035 | scaled lipid accumulation score [3]: 0.724

CCCCC[C@H](O)CC[C@@H]1[C@H]2Cc3cccc(OCC(=O)O)c3C[C@H]2C[C@H]1O [Treprostinil]
scaled lipid accumulation score [6]: 0.05

CCCC(=O)[O-].[Na+] [Sodium Butyrate]
scaled lipid accumulation score [6]: ≤ 0

CCCCCCCCCCOCCC(=O)O [4-Oxatetradecanoic acid]
scaled lipid accumulation score [6]: 0.156

C1=N/C2=N/c3ccc(OCCN4CCCC4)c(c3)COC/C=C/COCc3cccc(c3)C(=C1)N2 [Pacritinib]
scaled lipid accumulation score [1]: 0.184 | scaled lipid accumulation score [2]: 0.686 | scaled lipid accumulation score [3]: 0.473

C1=CCOCc2cc(ccc2OCCN2CCCC2)Nc2nccc(n2)-c2cccc(c2)COC1 [Pacritinib]
scaled lipid accumulation score [4]: 0.932 (active)

C1=N/C2=N/c3ccc(OCCN4CCCC4)c(c3)COC/C=C/COCc3cccc(c3)C(=C1)N2 [Pacritinib (SB1518)]
scaled lipid accumulation score [5]: 0.536 | scaled lipid accumulation score [4]: 0.41

Cn1c(N2CCCCS2(=O)=O)nc(C(=O)NCc2ccc(F)cc2)c(O)c1=O
scaled lipid accumulation score [5]: 0.024 | scaled lipid accumulation score [4]: ≤ 0

NCCNc1ncc(C(N)=O)c(Nc2cccc(C(F)(F)F)c2)n1 [Syk Inhibitor II]
scaled lipid accumulation score [5]: 0.589

CC1c2ccccc2CN1CC1=NCCN1 (stereo not given)
scaled lipid accumulation score [4]: 0.014

CCCCC[C@H](O)/C=C/[C@H]1C2COC(C2)[C@@H]1C/C=C/CCCC(=O)O (stereo not given in full)
scaled lipid accumulation score [6]: ≤ 0

CC[C@@H](C)Nc1cc(C(=O)N[C@H]2C[C@H]3CC[C@@H](C2)N3c2ccc(C(=O)C3CC3)cn2)c(C)cc1C(N)=O
scaled lipid accumulation score [5]: 0.762

CC[C@@H](C)Nc1cc(C(=O)NC2CC3CCC(C2)N3c2ccc(C(=O)C3CC3)cn2)c(C)cc1C(N)=O (stereo not given in full)
scaled lipid accumulation score [4]: 0.853 (active)

NC(=O)c1ccc[n+]([C@@H]2O[C@H](COP(=O)([O-])OP(=O)(O)OC[C@H]3O[C@@H](n4cnc5c(N)ncnc54)[C@H](OP(=O)(O)O)[C@@H]3O)[C@@H](O)[C@H]2O)c1 [Sodium beta-nicotinamide adenine dinucleotide phosphate]
scaled lipid accumulation score [4]: ≤ -0.027

CC1Nc2ccc(Cl)cc2S(=O)(=O)N1 (stereo not given)
scaled lipid accumulation score [4]: ≤ -0.006

CC(=O)c1ncc([C@@H](O)[C@H](O)[C@H](O)CO)[nH]1 [2-Acetyl-5-tetrahydroxybutyl Imidazole]
scaled lipid accumulation score [6]: ≤ 0

COc1ccc(/C=C/c2nc(NCCCN(C)C)c3ccccc3n2)cc1
scaled lipid accumulation score [4]: 0.387

Cc1[nH]c2ccccc2c1CCNCc1ccc(/C=C/C(=O)NO)cc1 [Panobinostat (LBH589)]
scaled lipid accumulation score [5]: 0.728 | scaled lipid accumulation score [4]: 0.587

O=c1cc(N2CCOCC2)oc2c(-c3ccccc3)cccc12
scaled lipid accumulation score [6]: 0.001 | scaled lipid accumulation score [5]: ≤ 0 | scaled lipid accumulation score [4]: ≤ 0 and 0.005 | scaled lipid accumulation score (library stock concentration: 16.3 mM): ≤ -0.012

O=c1cc(N2CCNCC2)oc2c(-c3ccccc3)cccc12 [listing 1 of 2 here]
scaled lipid accumulation score [5]: 0.39

O=c1cc(N2CCOCC2)oc2c(-c3ccccc3)cccc12 [LY-294,002 hydrochloride]
scaled lipid accumulation score [4]: 0.089

O=c1cc(N2CCNCC2)oc2c(-c3ccccc3)cccc12 [listing 2 of 2 here]
scaled lipid accumulation score [4]: 1.28 (active)

CC[C@]1(O)C[C@H]2CN(CCc3c([nH]c4ccccc34)[C@@](C(=O)OC)(c3cc4c(cc3OC)N(C)[C@H]3[C@@](O)(C(=O)OC)[C@H](OC(C)=O)[C@]5(CC)C=CCN6CC[C@]43[C@@H]65)C2)C1.O=S(=O)(O)O [Vinblastine sulfate]
scaled lipid accumulation score [4]: 1.67 (active)

CCC1(O)CC2CN(CCc3c([nH]c4ccccc34)[C@@](C(=O)OC)(c3cc4c(cc3OC)N(C)C3[C@]45CCN4CC=C[C@@](CC)([C@@H](OC(C)=O)[C@]3(O)C(=O)OC)[C@H]45)C2)C1.O=S(=O)(O)O (stereo not given in full) [Vinblastine sulfate salt]
scaled lipid accumulation score [4]: 0.877 (active)

CCCCCCCCCCCCCCCCCC(=O)OC(CC(=O)O)C[N+](C)(C)C (racemic) [DL-Stearoylcarnitine chloride]
scaled lipid accumulation score [4]: 0.037

CCCCCCCCCCCCCCCC(=O)OC[C@H](O)[C@H]1OC(=O)C(O)=C1O [Ascorbyl palmitate]
scaled lipid accumulation score (library stock concentration: 4.8 mM): 0.002

CC(=O)N[C@@H](CCC(=O)O)C(=O)O [Acetylglutamic acid]
scaled lipid accumulation score [4]: ≤ 0

CCCCN1CCCC1CNC(=O)c1cc(C#N)c2ccccc2c1OC (stereo not given) [Nafadotride]
scaled lipid accumulation score [4]: 0.668 and 0.214

CS(=O)(=O)c1ccc(-c2nc(-c3ccc(F)cc3)c(-c3ccncc3)[nH]2)cc1
scaled lipid accumulation score [5]: ≤ 0

CN(C)CC[C@@H](c1ccc(Br)cc1)c1ccccn1
scaled lipid accumulation score [4]: ≤ 0

O=C1NCCc2[nH]c(-c3ccncc3)cc21
scaled lipid accumulation score [1]: ≤ -0.016 | scaled lipid accumulation score [2]: 0.1 | scaled lipid accumulation score [3]: 0.125 | scaled lipid accumulation score [5]: ≤ 0 | scaled lipid accumulation score [4]: 0.19

CCCCCCCCCCCCCC(=O)O [Myristic Acid]
scaled lipid accumulation score [6]: ≤ 0

Cn1c(=O)c(-c2c(Cl)cccc2Cl)cc2cnc(Nc3ccc(N4CCOCC4)cc3)nc21
scaled lipid accumulation score [4]: ≤ 0

c1cn2cc(-c3ccc4cn[nH]c4c3)nc(Nc3ccc(N4CCOCC4)cc3)c2n1 [Entospletinib] [listing 1 of 2 here]
scaled lipid accumulation score [1]: ≤ 0 | scaled lipid accumulation score [2]: 0.023

c1nc2c(NC3CCCCC3)nc(Nc3ccc(N4CCOCC4)cc3)nc2[nH]1 [Reversine]
scaled lipid accumulation score [5]: ≤ 0

Cc1cc(N2CCOCC2)ccc1Nc1nc(NC2CCCCC2)c2[nH]cnc2n1
scaled lipid accumulation score [5]: 0.091 | scaled lipid accumulation score [4]: ≤ 0

c1cn2cc(-c3ccc4cn[nH]c4c3)nc(Nc3ccc(N4CCOCC4)cc3)c2n1
scaled lipid accumulation score [5]: 1.04 (active) | scaled lipid accumulation score [4]: 0.944 (active)

c1cn2cc(-c3ccc4cn[nH]c4c3)nc(Nc3ccc(N4CCOCC4)cc3)c2n1 [Entospletinib] [listing 2 of 2 here]
scaled lipid accumulation score [3]: 1.2 (active) | scaled lipid accumulation score [4]: 1.21 (active)
